Results from PubChem BioAssay AID602274 (Sanford-Burnham Center for Chemical Genomics, 2012).
Among all 360,000 compounds or so, about 160 (0.044%) were called active. The entries come from a sample that favours actives as a whole. A number with no mark means an inactive call. Rule as the data show it: active = survival enhancement above about 18%; inactive = the rest.

Assay: enhancers of single-cell hiPSC survival, primary screen, ATPlite luminescence (AID 602274);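 also: cells exposed to compounds for 16 hours before the ATP read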
Conditions: at 20 µM, hits give high values, 100% = ROCK inhibitor wells, 0% = DMSO

SMILES	survival enhancement
CCCS(=O)(=O)Nc1c(C(=O)O)[nH]c2ccccc12	0.3%
Cc1nccn1-c1ccc(NC(=O)[C@H]2O[C@@H](n3cnc4c(N)ncnc43)[C@H](O)[C@@H]2O)cc1	1.4%
CN(C)c1ccnc(Oc2ccc(F)cc2)c1C#N	1.8%
COc1cccc(OC)c1C(=O)Nc1ccc(Cc2ccncc2)cc1	0.6%
O=C(CCCN1C(=O)c2ccccc2C1=O)Oc1ccc(Cl)cc1	3.7%
CC1CCCCC12NC(=O)N(CC(=O)N1CCN(c3ccccc3)CC1)C2=O (centres undefined)	-0.5%
CC1(C(=O)NS(=O)(=O)c2cccc(F)c2)CCN1C(=O)Cc1cc(F)ccc1F (centres undefined)	0.9%
Cc1noc(C)c1NC(=O)Nc1ccc2c(c1)C(=O)N([C@H](C)CO)C[C@H](C)[C@@H](CN(C)C(=O)Nc1ccc(C(F)(F)F)cc1)O2	-1.8%
COc1cc(C(=O)NC(=S)NCc2ccco2)cc(OC)c1OC	-1.8%
CCOC(=O)C1=CCC2C(=O)N(Cc3ccccc3)C(=O)C12 (centres undefined)	-0.2%
Cc1ccc(NC(=O)c2cnc(SCC(=O)NCC3CCCO3)n(C)c2=O)cc1 (centres undefined)	1.7%
COC(=O)C(C)Sc1ccc2nnc(-c3cccc(F)c3)n2n1 (centres undefined)	1.5%
CCOc1ccc(OCC)c(NC(=O)C(NS(=O)(=O)c2ccc3c(c2)oc(=O)n3C)C(C)C)c1 (centres undefined)	-3.4%
O=C(O)c1ccc(NS(=O)(=O)c2ccc3c(c2)C(=O)c2cc(S(=O)(=O)Nc4ccc(C(=O)O)cc4)ccc2-3)cc1	4.4%
COCc1cc(C)nc2sc3c(=O)n(-c4cccc5ccccc45)nnc3c12	4.5%
CCOc1ncccc1C(=O)Nc1ccc2c(c1)OCCO2	0.1%
Cc1nc(CNS(=O)(=O)c2ccc(Oc3ccccc3)cc2)cs1	-0.6%
CCCCNC(=O)CCn1nc(-c2ccc(Cl)cc2)ccc1=O	0%
CCCOC(=O)CC1C(=O)NCCN1Cc1ccc(F)cc1 (centres undefined)	0.4%
C[C@@H]1ON(C)[C@H]2C[C@H]3c4cc(N5CCN(C)CC5)ccc4CCN3C(=O)[C@@H]12	-2.2%
Cc1c(-c2nn(C)c(=O)c3ccccc23)oc2ccc(F)cc2c1=O	-1.5%
O=C(c1ccc(F)cc1)c1cn(Cc2ccc(F)cc2)c2cc3c(cc2c1=O)OCCO3	-1.1%
CCNC(=O)Nc1ccc(S(=O)(=O)Nc2cnc(C)nc2C)cc1	-0.1%
O=C(Nc1cccc2cccnc12)c1ccc2sc([C@H]3C[C@H](O)[C@@H](CO)O3)nc2c1	-1.8%

SMILES	survival enhancement
CCN(CC)C(=O)Oc1ccc(OC(=O)N(CC)CC)cc1	-2.3%
CC(C)(C)NC(=O)Cn1nnc(-c2ccccc2Cl)n1	1%
COC(=O)c1ccc(CN2CCCC(C(=O)Nc3cccc(-n4cnnn4)c3)C2)cc1 (centres undefined)	0.6%
C[C@H](CO)N1C[C@H](C)[C@@H](CN(C)C(=O)C2CCCCC2)OCc2cnnn2CCCC1=O	5.1%
CC1CCCCC1NC(=O)CCS(=O)(=O)c1cccc2nonc12 (centres undefined)	1.2%
O=C(CCc1[nH]c2ccccc2c1Sc1ccccc1)N(CCO)CCO	-1%
Nc1[nH]c(=S)nc2nc(-c3ccccc3)c(-c3ccccc3)nc12	-2%
C=Cc1ccc(C(=O)N2CCCC(CCC(=O)N3CCN(c4ccccn4)CC3)C2)cc1 (centres undefined)	-0.4%
CCOC(=O)C1(Cc2cccc(OC)c2)CCCN(S(=O)(=O)c2cccnc2)C1 (centres undefined)	1.2%
COc1ccc(Cl)cc1NC(=O)[C@@H]1CCCN1C(=O)c1cccs1	1.2%
COC(=O)C1=NNC2(c3ccc(C)cc3)C(=O)N(c3cccc(C)c3C)C(=O)C12 (centres undefined)	1.4%
Cn1c(=O)c2c(nc(Br)n2CCSc2nc3ccccc3o2)n(C)c1=O	1.6%
CCN(CC)S(=O)(=O)c1ccc(N2CCCC2)c(NS(=O)(=O)c2cccs2)c1	0.5%
O=C(NCc1nnc(SCC(=O)N2CCCc3ccccc32)o1)c1ccccc1F	0.9%
COc1ccc(N2C(=O)/C(=C\c3ccco3)N=C2SCC(N)=O)cc1Cl	-1.3%
Cc1ccc(OS(=O)Nc2cccc3nccnc23)cc1 (centres undefined)	1.2%
O=S(=O)(/N=C(/Nc1ccccc1)c1ccccc1)c1cccs1	4%
O=C(OCCN1C(=O)c2ccccc2C1=O)[C@@H]1CC(O)CN1S(=O)(=O)c1ccccc1[N+](=O)[O-] (some centres undefined)	-1.2%
O=C(Nc1cccnc1)c1ccc(Cl)cc1[N+](=O)[O-]	-1.2%
COc1ccc(NC(=O)CC2C(=O)NC3CCCCC3N2C(=O)c2ccc(F)cc2)cc1 (centres undefined)	-0.2%
O=C(Nc1ccccc1-c1ccccc1)c1ccccc1[N+](=O)[O-]	0.6%
CC1(C)CC(N(Cc2ccccc2)C(=O)Cc2ccccc2)CCO1 (centres undefined)	-0.5%
Cc1noc(C)c1CSc1nc2cc(S(=O)(=O)N3CCOCC3)ccc2o1	8.5%
N#C/C(=C(\O)CCl)c1nnc2n1CCCCC2	2.8%

SMILES	survival enhancement
Cc1nc2ccc(N)nc2nc1C	-2%
CC1(C(=O)NCCc2c[nH]c3ccccc23)C=CC2(CCCCC2)N1C(=O)c1ccccc1 (centres undefined)	-0.6%
COc1ccc2c(c1)cc1n2CCN=C1NN	3%
C=CCOc1ccc(C2/C(=C(\O)c3c(C)[nH]c(C(=O)OC)c3C)C(=O)C(=O)N2CCN(C)C)cc1 (centres undefined)	3.5%
O=C(NCC(c1ccco1)N1CCc2ccccc2C1)c1ccccc1Cl (centres undefined)	-0.3%
O=C(NCc1ccccc1CN1CCCC1)c1cccc(S(=O)(=O)Nc2ccc(F)cc2)c1	-0.3%
NNC(=O)c1cnn(-c2ccccc2)c1C(F)(F)F	-0.5%
O=C(Nc1ccncc1)c1ccccc1[N+](=O)[O-]	28.4% (active)
N#C/C(=C/c1cccc([N+](=O)[O-])c1)c1nnc2n1CCCCC2	32.2% (active)
O=C1CCC[C@@H]2CC(N3CCCCC3)C[C@@H]3CCN1[C@H]23 (some centres undefined)	-1.2%
N#Cc1ccccc1Sc1ccccc1C(=O)OCC(=O)NC1CCCCC1	1%
CC(C)CC(CC(C)C)=NNC(=O)c1ccc(CSc2nncn2C)cc1	2.3%
CCN(CC)c1ccc(C(=O)c2cnc(/N=C/N(C)C)s2)cc1	-0.3%
Cc1ccc2c(c1)nnc1nnc(SCC(=O)O)n12	-0.2%
C[C@H](NC(=O)C1CC(=O)N(c2ccc3c(c2)OCCO3)C1)C(=O)N1CCC(C(=O)O)CC1 (some centres undefined)	-0.4%
Cc1cccc(C(=O)Nc2ccccc2C(=O)NCc2cccnc2)c1	7.7%
Cc1cccc(-n2c(SCC(N)=O)nc3c(c2=O)C2(CCCCC2)Cc2ccccc2-3)c1	-2.5%
COC(=O)c1ccc(NC(=S)Nc2cccc(C)n2)cc1	0.3%
COc1ccc(-n2nnnc2SCc2nc(N)nc(N3CCOCC3)n2)cc1	-2.1%
COCCNC(=S)c1ccc(OC)cc1	5.9%
COc1ccc(C(C(=O)NCc2ccccc2)N(Cc2cccs2)C(=O)c2cnccn2)cc1 (centres undefined)	6.6%
O=C(Nc1ccc(OC(F)(F)F)cc1)c1ccc2c(c1)no[n+]2[O-]	-0.6%
N=C1C(=O)OCC1c1ccccc1NC(=O)CN1CCCCC1 (centres undefined)	-0.4%
COc1ccc(C(=O)CSc2nnc(NC(=O)C3CC(=O)N(c4cccc(OC)c4)C3)s2)cc1 (centres undefined)	0.9%

SMILES	survival enhancement
CC(C)C(C)(C#N)NC(=O)CSc1nc2scc(-c3ccccc3)c2c(=O)[nH]1 (centres undefined)	-0.3%
CCOC(=O)c1c(C)[nH]c(C(=O)NCCN2CCOCC2)c1C	-0.1%
C=CCn1c(C23CC4CC(CC(C4)C2)C3)n[nH]c1=S	-0.3%
CC(=O)Nc1ccccc1C(=O)C(=O)Nc1ccc(F)cc1	3.3%
CC(C)Oc1ccc(S(=O)(=O)N2CCOCC2)cc1NC(=O)C1CSC2(C)CCC(=O)N12 (centres undefined)	-0.5%
COc1ccccc1P(=O)(c1ccccc1)c1ccccc1NC(C)=O (centres undefined)	-0.7%
O=C(Nc1ccncc1)c1c(F)cccc1F	39.6% (active)
CC1CCN(C(=O)/C(=C\c2ccccc2F)NC(=O)c2ccccc2)CC1	-0.6%
CCc1nc2ccc(C(=O)N3CCN(S(=O)(=O)CC)CC3)cn2c1N(C=O)CCC(C)C	0.9%
CCc1nc2ccc(C(=O)Nc3cccc(OC)c3)cn2c1N(CCC(C)C)CCN(C)C	-0.8%
COc1ccc(OC)c(CCNC(=O)CCn2ccc3cc(S(=O)(=O)N4CCCC4)ccc32)c1	-0.3%
CC(/C=C/c1ccco1)=N/NC(=O)C1COc2ccccc2O1 (centres undefined)	-0.2%
COC(=O)[C@@H]1C[C@H]2CC[C@H](O)C[C@H]2N1Cc1ccc(N2CCN(C)CC2)cc1	-2.9%
Cc1ccc(Nc2c(O)nc[nH]c2=O)cc1C	0.4%
CC(=O)c1cnn(-c2cc(Oc3ccc(F)cc3)ncn2)c1C	2.8%
O=C(N/N=C1\CCSC1)c1cc(Cl)ccc1O	1.9%
C=CC(COCc1ccccc1)N(CC(=O)OC)S(=O)(=O)c1cc(Br)ccc1OC (centres undefined)	-0.4%
Cc1ccc(CCN2CC(C(=O)NCCc3ccccc3)CC2=O)cc1 (centres undefined)	0.1%
CC(C)CCN1CCN(C/C=C/c2ccco2)CC1CCO (centres undefined)	-0.4%
CCCCN(C(=O)c1ccc2ccccc2c1)c1c(N)n(CCCC)c(=O)[nH]c1=O	-0.4%
O=C(COC(=O)C1(c2ccc(F)cc2)CCCC1)N1CCNC1=O	0.5%
CC(CCc1ccc(O)cc1)NCc1ccc(Cl)cc1Cl (centres undefined)	0.5%
